In PubChem BioAssay AID588689 (Southern Research Specialized Biocontainment Screening …, 2011):
In all, about 340,000 compounds went through this assay and about 1,000 (0.29%) were called active. No stated cut-off is given here; in the data, inconclusive means inhibition above about 29% without an active follow-up result; inactive means below that. These entries were drawn from the full list. Entries with a potency or affinity are not part of this list.

Target: Genome polyprotein (Dengue virus type 2 (strain 16681-PDK53)) (UniProt P29991)
Test: Dengue-2 NS5 methyltransferase inhibitors, primary screen, biochemical, confirmation dose response (AID 588689)
Details: Dengue-2 NS5 methyltransferase capping enzyme assay, at 25 µM, stronger effect = higher value
[1] = measured here: pilot screen replicate inhibition

Row | SMILES | inhibition | inhibition [1]
1 | CS(=O)(=O)NCc1nnc(SCc2c(F)cccc2Cl)o1 | -7.53% (inactive) | –
2 | C=CCn1c(SCC(=O)/C(C#N)=C(\C)N)nnc1C1CCCCC1 | -2.77% (inactive) | –
3 | CCN(C[C@H]1N[C@@](C)(C(=O)OC)[C@H]2C(=O)N(C)C(=O)[C@@H]12)S(=O)(=O)c1ccc(OC(F)(F)F)cc1 | -7.6% (inactive) | 0.305%
4 | Cc1ccc(S(=O)(=O)NN2C(=O)/C(=C/c3cccnc3)SC2=S)cc1 | 14.3% (inactive) | –
5 | CC(=O)N1C(=O)/C(=C2\SC(=S)N(NS(=O)(=O)c3ccc(C)cc3)C2=O)c2ccccc21 | 5.31% (inactive) | –
6 | O=C1/C(=C/c2ccccn2)SC(=S)N1NS(=O)(=O)c1ccccc1 | 8.55% (inactive) | –
7 | O=S(=O)(NCc1nc2ccccc2[nH]1)c1ccccc1 | -2.6% (inactive) | –
8 | Cc1ccc(S(=O)(=O)NN2C(=O)/C(=C/c3ccc(F)cc3)SC2=S)cc1 | 9.54% (inactive) | –
9 | O=C1/C(=C\c2ccc(Br)cc2)SC(=S)N1NS(=O)(=O)c1ccccc1 | -8.31% (inactive) | –
10 | O=C1/C(=C/C=C/c2ccco2)SC(=S)N1NS(=O)(=O)c1ccccc1 | 64.5% (inactive) | –
11 | O=C(NC1CC1)C1=C[C@@H](c2csc3ccccc23)C[C@@H](OCc2ccc(CO)cc2)O1 | -6.54% (inactive) | –
12 | O=C(COC(=O)C1CC2CCCC(C1)C2=O)Nc1nc(-c2ccc(F)c(F)c2)cs1 (configuration not stated) | 11% (inactive) | –
13 | CN(C)C(=O)c1ccc(NC(=O)c2cccc(S(=O)(=O)N3CCCc4ccccc43)c2)cc1 | 4.32% (inactive) | –
14 | CC(NC(=O)c1cccnc1)C(c1cccs1)N1CCOCC1 (configuration not stated) | 0% (inactive) | –
15 | CSc1cccc(NC(=O)C2CCN(S(=O)(=O)c3cnc[nH]3)CC2)c1 | -4.39% (inactive) | –
16 | COc1cccc(CNC(=O)c2cccc(NC(=O)C3=C(C)OCCS3)c2)c1 | -1.39% (inactive) | –
17 | O=C(Nc1cccc([N+](=O)[O-])c1)N1CCCCCC1 | -0.65% (inactive) | –
18 | CC(C)OCCCNC(=O)c1ccc(NS(C)(=O)=O)cc1 | 0% (inactive) | –
19 | Cc1cc(C)c(C(=O)c2ccccc2)c(C)c1 | -9.32% (inactive) | –
20 | O=S(=O)(c1ccccc1)N1CCC2(CC1)CO2 | -6.64% (inactive) | –
21 | O=C1/C(=C/c2cccnc2)SC(=S)N1NS(=O)(=O)c1ccccc1 | 5.88% (inactive) | –

Row | SMILES | inhibition | inhibition [1]
22 | CCN1C[C@@H]2[C@@H]3C(=O)N(C)C(=O)[C@@H]3[C@](Cc3ccccc3)(C1=O)N2C(=O)c1ccccc1 | 1.65% (inactive) | –
23 | CC(=O)C1=C(O)C(=O)N(c2ccc(C)cc2)C1c1ccc([N+](=O)[O-])cc1 (configuration not stated) | 2.73% (inactive) | –
24 | COc1cc(CN2CCCCCC2)c([N+](=O)[O-])cc1OC | 0% (inactive) | –
25 | COc1ccc(Cl)cc1NC(=O)CN(C)C(=O)c1ccc(OCc2ccccc2)c(OC)c1 | -1.46% (inactive) | –
26 | O=C(CCCN1C(=O)/C(=C/c2ccccc2Cl)SC1=S)NNC(=O)c1ccc(Cl)cc1Cl | 3.09% (inactive) | –
27 | O=C(CCCN1C(=O)/C(=C/c2ccccc2Cl)SC1=S)NNC(=O)c1ccc(Cl)cc1 | 28.1% (inactive) | –
28 | CN1CCN(C(=O)CCN2C(=O)/C(=C\c3ccc(Cl)cc3Cl)SC2=S)CC1 | 0% (inactive) | –
29 | O=C(COc1ccc(Cl)cc1Cl)NN1C(=O)/C(=C\c2ccc(Cl)cc2)SC1=S | 0% (inactive) | –
30 | O=S(=O)(c1ccc(Cl)cc1)n1c(Cc2ccccc2)nc2ccccc21 | -6.41% (inactive) | –
31 | CC(C)N(CC#CCC(O)(c1ccccc1)c1ccccc1)C(C)C | -5.16% (inactive) | –
32 | Cc1ccc(Cl)cc1NC(=O)CN1C(=O)NC2(CCCCCC2)C1=O | 3% (inactive) | –
33 | COCCNC(=O)CCn1nc(-c2ccc(C)cc2)c2ccccc2c1=O | -3.27% (inactive) | –
34 | NC(=O)c1sc2cc(C(F)(F)F)cnc2c1-c1ccccc1 | 1.48% (inactive) | –
35 | NC(=O)CC(NC(=O)c1ccccc1)c1ccc(NCCCN2CCCC2=O)c([N+](=O)[O-])c1 (configuration not stated) | -0.79% (inactive) | –
36 | CO[C@H]1/C=C/O[C@@]2(C)Oc3c(C)c(O)c4c(O)c(c(C=NN5CCN(C)CC5)c(O)c4c3C2=O)NC(=O)/C(C)=C\C=C\[C@H](C)[C@H](O)[C@@H](C)[C@@H](O)[C@@H](C)[C@H](OC(C)=O)[C@@H]1C | 6.59% (inactive) | –
37 | CO[C@H]1C=CO[C@@]2(C)Oc3c(C)c(O)c4c(O)c(c(C=NN5CCN(C)CC5)c(O)c4c3C2=O)NC(=O)C(C)=CC=C[C@H](C)[C@H](O)[C@@H](C)[C@@H](O)[C@@H](C)[C@H](OC(C)=O)[C@@H]1C | -3.66% (inactive) | –
38 | C=CCOc1ccc(/C=N/NC(=O)C(C)Sc2ccccn2)cc1OC (configuration not stated) | -7.22% (inactive) | –
39 | Cc1ccc(S(=O)(=O)N(C)C)cc1NC(=O)COC(=O)C1(c2ccccc2)CC1 | -4.44% (inactive) | –
40 | O=[N+]([O-])c1cccc(S(=O)(=O)Nc2ccc(S(=O)(=O)Nc3nccs3)cc2)c1 | -3.24% (inactive) | –
41 | O=[N+]([O-])c1ccccc1S(=O)(=O)Nc1ccc(S(=O)(=O)Nc2nccs2)cc1 | 3.56% (inactive) | –
42 | C/C(=N\NC(=O)c1cc(C)nc2ccccc12)c1ccccn1 | -2.29% (inactive) | –

Row | SMILES | inhibition | inhibition [1]
43 | CC(=O)NC1=NN(C(C)=O)C(c2ccc(C(C)C)cc2)S1 (configuration not stated) | 0.65% (inactive) | –
44 | COc1ccc(O)c(C(=O)c2cc(SCC(=O)O)c3nc4sc5c(c4c(=O)n3c2)CCCC5)c1 | 69.1% (inactive) | –
45 | O=C(O)CSc1cc(C(=O)c2ccccc2O)cn2c(=O)c3c(-c4ccccc4)csc3nc12 | 36.4% (inactive) | –
46 | CCc1cc(C(=O)N(Cc2ccccc2)c2c(N)n(CCOC)c(=O)[nH]c2=O)sc1C | -5.81% (inactive) | –
47 | CC(/C=C1\SC(=S)N(NC(=O)c2cccc(O)c2)C1=O)=C\c1ccccc1 | -2.56% (inactive) | –
48 | CC(/C=C1\SC(=S)N(NC(=O)c2ccc(O)cc2)C1=O)=C\c1ccccc1 | 2.55% (inactive) | –
49 | CC(/C=C1\SC(=S)N(NC(=O)c2ccccc2C)C1=O)=C\c1ccccc1 | 2.21% (inactive) | –
50 | CC(/C=C1\SC(=S)N(NC(=O)c2ccc(C)cc2)C1=O)=C\c1ccccc1 | -6.45% (inactive) | –
51 | COc1ccc([C@H]2/C=C\CN(S(=O)(=O)c3ccc(C)cc3)[C@@H](C)C(=O)N2Cc2ccc(F)cc2)cc1 | -6.14% (inactive) | –
52 | CC1CCCCN1CCCNC(=O)CN1C(=O)CSc2ccc(S(=O)(=O)N3CCOCC3)cc21 (configuration not stated) | 0.89% (inactive) | –
53 | Cc1ccnc(SCC(=O)N2CCC(C(N)=O)CC2)n1 | 5.18% (inactive) | –
54 | O=C1CSCC(=O)N1Cc1ccc(Cl)c(Cl)c1 | 1.96% (inactive) | –
55 | CCC(Oc1ccccc1)C(=O)NCCOC (configuration not stated) | -3.68% (inactive) | –
56 | CCOC(=O)c1c(/N=C/c2cccc([N+](=O)[O-])c2O)sc2c1CCC2 | 25.2% (inactive) | –
57 | CCOC(=O)c1c(/N=C/c2cc(OC)cc([N+](=O)[O-])c2O)sc(C)c1C | -0.36% (inactive) | –
58 | O=C(CCC(=O)c1ccc(F)cc1)Nc1cc(Cl)cc(Cl)c1 | -2.06% (inactive) | –
59 | CCOC(=O)c1ccc(CC(=O)c2ccc(O)cc2O)o1 | -4.07% (inactive) | –
60 | CCCc1cc(C(=O)Cc2ccc(C(=O)OCC)o2)c(O)cc1O | -23.9% (inactive) | –
61 | Nc1ccc(C(=O)N/N=C/c2cn(Cc3ccccc3F)c3ccccc23)cc1 | -1.3% (inactive) | –
62 | O=C(O)c1ccc(N/N=C/c2cn(Cc3ccc(F)cc3)c3ccccc23)cc1 | 9.41% (inactive) | –
63 | COc1ccc(OCC(O)CN2CCOCC2)cc1 (configuration not stated) | 7.33% (inactive) | –

Row | SMILES | inhibition | inhibition [1]
64 | Cc1ccc[n+](-c2[nH]c(=O)sc2/C=N/N=C(\[O-])c2cccnc2)c1 | 7.25% (inactive) | –
65 | Cc1ccc(NS(=O)(=O)c2ccc(NS(=O)(=O)c3cccs3)cc2)cc1 | -2.07% (inactive) | –
66 | Cc1ccc(NS(=O)(=O)c2cccs2)nc1 | -0.32% (inactive) | –
67 | O=C(C[n+]1ccn(CCCNP2(=O)C=C(c3ccccc3)OC(c3ccccc3)=C2)c1)c1cccs1 | 6.89% (inactive) | –
68 | Cc1cccc(COCC(Cc2ccccc2)N2CCN(C(=O)c3cccc(C)c3)CCC2=O)c1 (configuration not stated) | -1.6% (inactive) | –
69 | COc1ccc(-c2noc(CCC(=O)N3CCN(c4ccccc4C)CC3)n2)cc1 | -3.97% (inactive) | -0.01%
70 | O=C(O)c1cc(O)c2c(c1)C(=O)c1cccc(O)c1C2=O | 5.97% (inactive) | –
71 | COc1cccc2c1-c1c(O)cccc1C2=O | 9.88% (inactive) | 6.38%
72 | Nc1ncn(C(=S)Nc2ccccc2)n1 | 5.4% (inactive) | –
73 | COc1cc(OC)cc(-c2nnc(Nc3nc4c(F)cccc4s3)o2)c1 | 0% (inactive) | –
74 | COc1cccc(-c2nnc(Nc3nc4c(F)cccc4s3)o2)c1 | 3.39% (inactive) | –
75 | Cc1nc2cc(N3CCOCC3)c(NC(=O)C3CC3)cc2c(=O)n1Cc1ccccc1 | 0% (inactive) | –
76 | O=S1(=O)N=C(SCCO)c2ccccc21 | 1.39% (inactive) | –
77 | O=C(CSC1=NS(=O)(=O)c2ccccc21)Nc1ccccc1 | 25.7% (inactive) | –
78 | COc1cccc(CNS(=O)(=O)c2cc3c4c(c2)CCN4C(=O)CC3)c1 | -2.16% (inactive) | –
79 | CNC(=S)Nc1cc(C)ccc1OC(F)F | -3.09% (inactive) | –
80 | CCOC(=O)c1c(NC(=O)C2C3CCC(O3)C2C(=O)O)sc(C)c1-c1ccc(C)cc1 (configuration not stated) | 16.7% (inactive) | –
81 | CCOC(=O)c1c(-c2cccc3ccccc23)csc1NC(=O)C1C2CCC(O2)C1C(=O)O (configuration not stated) | 2.56% (inactive) | –
82 | COC(=O)c1c(-c2ccc(C(C)(C)C)cc2)csc1NC(=O)C1C2CCC(O2)C1C(=O)O (configuration not stated) | 10.8% (inactive) | –
83 | CCOC(=O)c1c(NC(=O)C2C3CCC(O3)C2C(=O)O)sc2c1CCCC2 (configuration not stated) | -0.74% (inactive) | –
84 | O=C(Nc1nc2n(n1)C(c1ccc(F)cc1)CC(c1ccccc1)N2)c1ccco1 (configuration not stated) | -3.83% (inactive) | –
